An excerpt weighted towards active compounds, which were near 9.2% of everything screened.
FLuc modulator – counter-screen for miR-21 project: firefly luciferase inhibitors or activators; P08659; purified FLuc, Km substrates, luminescence inhibition; Potency, µM (titrated, usually from 57.5 µM), usual class: inhibitors; 6.9% of 360,000 active; AID 588342; further: nearly all actives have a fitted effect of over 55% in size
Target sequence (P08659 whole entry, looked up): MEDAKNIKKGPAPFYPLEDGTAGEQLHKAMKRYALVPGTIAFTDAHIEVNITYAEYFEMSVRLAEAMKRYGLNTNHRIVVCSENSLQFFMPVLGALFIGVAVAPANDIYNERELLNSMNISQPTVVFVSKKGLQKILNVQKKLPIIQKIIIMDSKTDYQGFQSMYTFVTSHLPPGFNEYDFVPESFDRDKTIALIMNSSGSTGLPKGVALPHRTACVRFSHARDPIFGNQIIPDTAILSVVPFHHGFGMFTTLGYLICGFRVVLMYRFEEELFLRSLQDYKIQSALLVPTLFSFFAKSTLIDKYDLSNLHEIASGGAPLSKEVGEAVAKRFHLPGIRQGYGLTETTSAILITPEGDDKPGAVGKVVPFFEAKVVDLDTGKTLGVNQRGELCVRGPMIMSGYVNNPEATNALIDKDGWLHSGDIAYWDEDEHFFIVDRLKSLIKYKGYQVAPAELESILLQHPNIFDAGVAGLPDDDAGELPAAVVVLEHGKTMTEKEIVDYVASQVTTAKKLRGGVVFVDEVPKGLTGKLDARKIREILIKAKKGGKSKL
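Purified P. pyralis luciferase (10nM final) with 10uM D-luciferin and 10uM ATP (Km levels) in 50mM Tris acetate pH 7.5, 10mM Mg acetate, 0.01% Tween-20, 0.05% BSA; qHTS 6-point titration, ~60 µM downward; luminescence read.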
NPC1 prom act – activates the NPC1 promoter | Huh7 NPC1 promoter luciferase reporter, 24 h | Potency, µM (doses to about 9.22 µM), hits mostly activators | 2.4% of 320,000 active | AID 485313; further: nearly all actives have a fitted effect of over 60% in size
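Huh7 reporter cells (NPC1 promoter driving luciferase) are dosed with compound for 24 h at 37 °C, 5% CO2; luciferase detection reagent is then added and luminescence measured after 10 min at ambient temperature.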
Rab9 prom act – activates the Rab9 promoter. Potency, µM (doses to about 9.22 µM), most hits filed as activators. Huh7 Rab9 promoter-luciferase reporter, luminescence, 24 h. 2.8% of 320,000 active; further: nearly all actives have a fitted effect of over 60% in size
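Luminescence read-out: Huh7 cells stably expressing Rab9-luciferase, treated 24 h with compound at 37 °C, then lysed with luciferase reagent for 10 min at ambient before reading.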
ELG1 genotoxic – induces genotoxicity in HEK293T cells with luciferase-tagged ELG1; HEK293T ELG1-luciferase reporter, luminescence, 16 h; Potency, µM (titrated, usually from 46 µM), hits mostly activators; 1.3% of 330,000 active; further: nearly all actives have a fitted effect of over 60% in size
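HEK293T cells expressing luciferase-tagged ELG1 were treated with compound or DMSO for 16 hr at 37°C. Luciferase activity was then read after 30 min with ONE-Glo at room temperature; rising signal flags genetic stress.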
SMN2 splice enh – enhancers of SMN2 splice variant expression; 2.8% of 210,000 active; Potency, µM (doses to about 46.1 µM), usual class: activators; AID 1458; HEK293 SMN2-luciferase splicing reporter, luminescence, 30-36 h; further: nearly all actives have a fitted effect of over 55% in size
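HEK293 cells carry an SMN2 minigene-luciferase reporter in which exon 7 inclusion puts luciferase in frame. Cells were seeded at 2000 cells/well, attached for 10-12 hours, then exposed to compounds for 30-36 hours at 37C before ONE-Glo luminescence.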
ELG1 DNA repair – ELG1-dependent DNA repair inhibition | Potency, µM (series often up to 46.1 µM), hits mostly inhibitors | HEK293T ELG1-luciferase reporter, luminescence, 16 h; DNA damage induced by 5-fluorouridine | AID 504467 | 2.3% of 330,000 active; further: nearly all actives have a fitted effect of over 55% in size
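Step one: seed 2,000 cells per well. Step two: pin-transfer compound or DMSO alongside 5-fluorouridine. Step three: incubate 16 hr, 37 °C, 5% CO2. Step four: add ONE-Glo, wait 30 min, read luminescence.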
A number is an active result; n = inactive; u = inconclusive; x = no result shown; [ ] = another dose, or the depositor's remark. The call rests on the fitted dose curve; in most records, active means well fitted curve in the direction sought with a large enough effect; inconclusive means small, poorly fitted or top-dose-only effect, or another doubt; inactive means no such curve, though single readings can be large; an effect the other way counts as inactive or inconclusive.

SMILES | FLuc modulator | NPC1 prom act | Rab9 prom act | ELG1 genotoxic | SMN2 splice enh | ELG1 DNA repair
Brc1ccc(-c2nnc(-c3ccc4c(c3)OCO4)o2)o1 | 1.69µM | 2µM | 1µM | u | 11.2µM | u
Cc1ccc(-n2ncc(N(C)C)c(Cl)c2=O)cc1 | 5.4µM | 0.4µM | 1.1µM | u | u | u
Cc1c2c(=O)n(-c3nc4ccccc4s3)nc-2cc(O)n1Cc1ccccc1 | 6.75µM | n | n | n | x | u
O=C(Cc1ccc(Cl)cc1)Nc1ccc(C(=O)N2CCCCC2)cc1 | 27µM | n | n | n | x | n
COc1cc(/C=C/C(=O)c2ccc(Cl)s2)cc(OC)c1O | u | n | n | n | n | u
O=c1c2c3nc4ccccc4nc3n(/N=C/c3ccccn3)c2ncn1-c1ccccc1 | n | n | n | n | x | n
Cc1ccc(NC(=O)c2cc3cccc([N+](=O)[O-])c3[nH]2)cc1 | 2.39µM | 3.16µM | 1.26µM | u | x | u
NC(=O)c1ccsc1NC(=O)CSc1ccccc1F | 21µM | u | u | 10µM | u | u
CCOc1cc(NC(=S)Nc2cccc(OC)c2)c(OCC)cc1NC(=O)C1CC1 | 15µM | n | n | n | n | u
Cc1cccc(NC(=O)Cn2c(=O)oc3cc(S(=O)(=O)N4CCCCCC4)ccc32)c1 | u | x | x | x | n | x
CCOC(=O)c1c(C)oc2nc(C)nc(N3CCN(c4cccc(C)c4C)CC3)c12 | n | x | x | x | x | x
Cn1cccc1C(=O)N/N=C/c1c(Cl)cccc1Cl | 11µM | 2.5µM | 2.8µM | 16µM | x | u
O=C(NN=C1C2CC3CC(C2)CC1C3)c1ccccc1O | 17µM | n | n | n | x | n
CCc1ccc(-n2nc(C)c3c(C(=O)Nc4cc(C)ccc4C)cc(C)nc32)cc1 | n | x | x | x | x | x
CCc1ccccc1NC(=O)Nc1nnc(N(C)Cc2ccccc2)s1 | n | x | x | x | x | x
N#CC1(c2ccc(NC(=O)c3ccccc3F)cc2)CCCC1 | 1.9µM | 0.63µM | 0.79µM | 1.8µM | 2.8µM | u
c1ccc(CNc2ccnc(-c3ccc4c(c3)OCO4)n2)cc1 | x | x | x | x | 12.6µM | x
COc1ccc(CCNC(=O)c2ccc3c(c2)N(Cc2ccc(F)cc2)C(=O)c2ccccc2S3(=O)=O)cc1OC | n | x | x | x | u | x
O=C(Nc1cc(F)ccc1F)c1cnn2c(C(F)F)cc(-c3ccccc3)nc12 | n | x | x | x | n | x
COc1ccc(Nc2nn3c(=O)c4cc5c(cc4nc3s2)OCO5)c(OC)c1 | n | x | x | x | n | x
COc1ccccc1N1CCN(C(=O)CNC(=O)c2ccc(Cl)cc2Cl)CC1 | 24µM | n | n | n | x | u
COC(=O)c1cc(Br)ccc1NC(=O)CSCc1c(C)noc1C | n | n | n | n | x | n
COc1cc(OC)c(NC(=O)c2c(C)oc3ncnc(N4CCCCC4)c23)cc1Cl | n | x | x | x | x | x
CN(C)c1ccc(C(=O)N=c2sccn2C)cc1[N+](=O)[O-] | 9.53µM | 2.24µM | 3.16µM | 9.2µM | x | u
CCOC(=O)c1ccccc1NC(=O)c1cn(-c2ccc(C)c(C)c2)c(=O)c2ccccc12 | n | n | n | n | n | u
SMILES | FLuc modulator | NPC1 prom act | Rab9 prom act | ELG1 genotoxic | SMN2 splice enh | ELG1 DNA repair
CCOC(=O)c1c(NC(=O)C(C)N2CCN(C(=O)c3ccco3)CC2)sc2c1CCCC2 (stereo not given) | n | n | n | n | n | 7.3µM
Cc1ccc(CSc2nc3ncccc3[nH]2)cc1 | 2.4µM | 0.56µM | 0.79µM | n | 1.8µM | u
CCCCCCCc1ccc(-c2ccc(O)cc2)nc1 | 19µM | u | 3.16µM | u | 14.1µM | u
CCOc1ccc(NC(=O)CN(C)C(=O)CSCc2ccc(C)cc2)cc1OCC | n | n | n | n | x | 7.3µM
CCOc1ccc(OCC)c(NS(=O)(=O)c2c(C(=O)N3CCCCCC3)c(C)n(C)c2C)c1 | n | x | x | x | x | x
O=C(Cn1c(=O)n(-c2ccc(F)cc2)c(=O)c2sc3ccccc3c21)NC1CCCCC1 | n | x | x | x | n | x
CCS(=O)(=O)N1CCc2cc(C(=O)Nc3cccc(NC(C)=O)c3)ccc21 | n | x | x | x | x | x
CCOc1ccc(CNC(=O)C2CCN(S(=O)(=O)N3CCCCC3)CC2)cc1 | n | x | x | x | x | x
Cc1c(O)ccc2c(O)c(NC(=O)c3ccc4c(c3)CCC(C)(C)O4)c(=O)oc12 | n | n | n | n | x | n

Bioassay records deposited in PubChem BioAssay by National Center for Advancing Translational Sciences (NCATS).
